Screening data from PubChem.
Hits are enriched below; roughly 1.2% of the tested compounds scored in any of these assays.
RXFP1 agonist = agonists of human relaxin receptor RXFP1; Q9HBX9; 370,000 tested, 0.3% active; HEK293T-RXFP1 cAMP TR-FRET, 30 min; response scale: percent of porcine relaxin response, buffer zero; Potency, µM (top dose mostly 57.5 µM), most hits filed as activators; AID 2676; note: nearly all actives have a fitted effect of over 60% in size
Target sequence (Q9HBX9 whole entry, looked up): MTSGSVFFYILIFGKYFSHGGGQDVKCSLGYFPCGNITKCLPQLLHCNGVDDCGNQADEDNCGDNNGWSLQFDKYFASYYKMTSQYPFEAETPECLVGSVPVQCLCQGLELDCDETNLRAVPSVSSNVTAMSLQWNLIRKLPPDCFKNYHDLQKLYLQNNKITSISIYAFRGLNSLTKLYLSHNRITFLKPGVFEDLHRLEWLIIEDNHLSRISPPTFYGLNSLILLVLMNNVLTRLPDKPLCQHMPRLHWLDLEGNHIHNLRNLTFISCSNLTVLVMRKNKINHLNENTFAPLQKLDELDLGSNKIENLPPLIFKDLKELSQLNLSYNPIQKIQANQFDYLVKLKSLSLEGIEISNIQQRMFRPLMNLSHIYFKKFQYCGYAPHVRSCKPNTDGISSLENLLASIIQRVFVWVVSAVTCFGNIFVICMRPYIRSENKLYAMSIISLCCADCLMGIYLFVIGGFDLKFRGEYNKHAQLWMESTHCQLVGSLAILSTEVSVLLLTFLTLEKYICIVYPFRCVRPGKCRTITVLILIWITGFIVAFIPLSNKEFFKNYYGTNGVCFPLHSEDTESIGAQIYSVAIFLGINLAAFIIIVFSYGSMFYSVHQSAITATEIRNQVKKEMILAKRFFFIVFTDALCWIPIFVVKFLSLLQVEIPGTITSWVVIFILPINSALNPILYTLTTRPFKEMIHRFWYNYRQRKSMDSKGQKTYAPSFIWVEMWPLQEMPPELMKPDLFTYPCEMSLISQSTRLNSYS
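HEK293T cells stably expressing RXFP1 were pretreated with the PDE4 inhibitor Ro 20174, exposed to compounds for 30 min at 37C, lysed, and cAMP was read by TR-FRET. Data normalized to buffer (basal) and 29 nM porcine relaxin (100%).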
gsp antagonist = gsp mutant antagonism | gsp-mutant cells, cAMP HTRF, 30 min | Potency, µM (top dose mostly 76.9 µM), most hits filed as inhibitors | 340,000 tested, 0.4% active; calls by dose curve; cell line not stated here;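 note: intracellular cAMP measured with PDE inhibitor Ro 20-1724 present during compound exposure; nearly all actives have a fitted effect of over 65% in size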
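G418-selected cells were plated in DMEM/10% FBS for 16-24 h at 37C, then treated with compounds plus the PDE inhibitor […] (300 uM solution added) for 30 min at 37C. Intracellular cAMP was measured by HTRF after 30 min lysis at room temperature.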
RXFP1 antag = antagonists of human relaxin receptor RXFP1; Q9HBX9; HEK293-RXFP1, relaxin-stimulated cAMP HTRF, 30 min; hits give low values; activity change, negative = inhibition, % at 57.5 µM; 350,000 tested, 0.59% active; AID 1259400;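 active = activity change of -60% or lower, but not beyond a set lower limit; inconclusive = change between -60% and -40%, or beyond the set limit; inactive = change above -40%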
gsp agonist = agonists of gsp mutant (McCune-Albright syndrome); gsp mutant cells, cAMP HTRF, 30 min; 340,000 tested, 0.13% active; Potency, µM (series often up to 76.9 µM), most hits filed as activators; active = well fitted activation curve with a large enough effect; inconclusive = small, poorly fitted or top-dose-only effect, or another doubt; inactive = no such curve, though single readings can be large or run the other way; cell line not stated here;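 note: phosphodiesterase inhibitor Ro 20-1724 added with compounds to block cAMP breakdown; nearly all actives have a fitted effect of over 60% in size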
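Cells in DMEM/10% FBS with G418 were pretreated with compounds in DMSO plus […] (300 uM stock) for 30 min at 37C. cAMP was measured by HTRF (cAMP-d2 plus anti-cAMP antibody-K) after 30 min at room temperature.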
CCT chaperon mod = cytosolic chaperonin activity modulation | 360,000 tested, 0.3% active | activity change, % (concentration not given with the values), hits read low | purified chaperonin ATPase assay, HTRF ADP detection, 30 min; in the data active = activity change below about -30%
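TRiC (40 or 20 nM final, by batch activity) in 30 mM Tris pH 7.4, 100 mM KCl, 5 mM MgCl2, 1 mM DTT was treated with compound at 76 uM single dose, then 10 uM ATP, 30 min at 37 °C. ADP was read by HTRF Transcreener.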
MmCpn inh = M. maripaludis TRiC chaperonin inhibition; purified Mm-Cpn ATPase, ADP Transcreener TR-FRET; 330,000 tested, 0.031% active; Potency, µM (highest dose often 76.9 µM), usual class: inhibitors; AID 504842; note: nearly all actives have a fitted effect of over 80% in size
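25 nM Mm-CPN + cpd, 10 min 37°C; + 10 uM ATP, 30 min 37°C; buffer 30 mM Tris pH 7.4, 100 mM KCl, 5 mM MgCl2, 1 mM DTT; Transcreener ADP HTRF detection 30 min RT.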
A number is an active result; [ ] = dose if it differs, or a comment. Unless noted, calls come from the whole dose curve; as a rule, active = well fitted curve in the direction sought with a large enough effect; inconclusive = small, poorly fitted or top-dose-only effect, or another doubt; inactive = no such curve, though single readings can be large; an effect the other way counts as inactive or inconclusive.

`COc1cccc(CNC(=O)c2cc3c(=O)oc4ccc(C)cc4c3s2)c1` gave RXFP1 agonist inactive.
CC(=O)Oc1ccccc1C(=O)C=Cc1cccc([N+](=O)[O-])c1 was read as gsp antagonist inactive, RXFP1 antag -84, gsp agonist inactive and CCT chaperon mod inactive.
For CCOc1ccc(NS(=O)(=O)c2ccc(NC(=S)NC(C)=O)cc2)cc1 the results were RXFP1 agonist inactive, gsp antagonist inactive, RXFP1 antag -69.6, gsp agonist inconclusive, CCT chaperon mod inactive and MmCpn inh inactive.
For CC1CN(c2ncc(/C=N/NC(=O)c3ccccc3O)s2)CC(C)O1 (stereo not given) the results were RXFP1 agonist inactive, gsp antagonist inconclusive, RXFP1 antag -72.6, gsp agonist inactive[15.4 µM], CCT chaperon mod inactive and MmCpn inh inactive.
`CN1CCN(c2nnc(-c3cccs3)c3ccccc23)CC1` gave RXFP1 agonist inactive, gsp antagonist inactive, RXFP1 antag inactive, gsp agonist inactive[15.4 µM], CCT chaperon mod inactive and MmCpn inh inactive.
Screening CCN(CC)c1ccc2cc(C=O)c(=O)oc2c1 returned RXFP1 agonist inactive, gsp antagonist inactive, RXFP1 antag inactive, gsp agonist inactive and CCT chaperon mod inactive.
For O=C(COC(=O)c1ccc(NS(=O)(=O)c2cccs2)cc1)Nc1nc2c(F)c(F)c(F)cc2s1 the results were RXFP1 agonist inactive, gsp antagonist inactive, RXFP1 antag -61.5, gsp agonist inactive[15.4 µM], CCT chaperon mod inactive and MmCpn inh inactive.
O=C(NCCS(=O)(=O)N1CCN(c2ccc(F)cc2)CC1)C(c1ccccc1)c1ccccc1 was read as RXFP1 agonist inactive and RXFP1 antag inactive.
`O=C(COC(=O)C1CCCC1)Nc1cccc(Cl)c1Cl` gave gsp antagonist inactive, RXFP1 antag -74, gsp agonist inactive, CCT chaperon mod inactive and MmCpn inh inactive.
Screening CN(C(=O)COC(=O)/C=C/c1cccs1)C1CCCCC1 returned gsp antagonist inactive, RXFP1 antag -88, gsp agonist inactive, CCT chaperon mod inactive and MmCpn inh inactive.
Screening O=C(Cc1cccc2ccccc12)NC(NC(=S)Nc1ccccc1Cl)C(Cl)(Cl)Cl (stereo not given) returned RXFP1 agonist inactive, gsp antagonist inactive, RXFP1 antag -63, gsp agonist inactive, CCT chaperon mod inactive and MmCpn inh inactive.
Screening CC(=O)c1cccc(N(C(=O)c2csnn2)C(C(=O)NC2CCCC2)c2ccccc2)c1 (stereo not given) returned RXFP1 agonist inactive, gsp antagonist inactive, RXFP1 antag -79.6, gsp agonist inactive, CCT chaperon mod inactive and MmCpn inh inactive.
`NC(=S)NN=C1CCSCC1` gave gsp antagonist inconclusive, RXFP1 antag inactive, gsp agonist inactive and CCT chaperon mod -34.
CS(=O)(=O)Nc1ccc(C2=NN(C(=O)c3ccco3)C(c3cccc(F)c3)C2)cc1 (stereo not given) was read as RXFP1 agonist inactive, gsp antagonist inconclusive, RXFP1 antag inactive, gsp agonist inactive, CCT chaperon mod inactive and MmCpn inh inactive.
NC(=S)NN=Cc1nccc2c(C(F)(F)C(F)(F)C(F)(F)F)cccc12 was read as RXFP1 antag inactive, gsp agonist inactive and CCT chaperon mod inactive.
Screening Cc1cc(C)nc(NN2C(=O)/C(=C/c3ccc(O)cc3)SC2=S)n1 returned RXFP1 agonist inactive, gsp antagonist inconclusive, RXFP1 antag -116.2, gsp agonist inactive, CCT chaperon mod inactive and MmCpn inh inactive.
CC1Sc2ccc(S(=O)(=O)N3CCC(C(=O)NCc4ccco4)CC3)cc2NC1=O (stereo not given) was read as RXFP1 agonist inactive, gsp antagonist inactive, RXFP1 antag inactive, gsp agonist inactive, CCT chaperon mod -33.8 and MmCpn inh inactive.
Cc1cccc2nc(-c3ccccn3)c(Nc3ccc(F)cc3)n12 was read as RXFP1 agonist inactive and RXFP1 antag inactive.
CCc1ccc(NS(=O)(=O)c2[nH]ncc2C(=O)OC)cc1 was read as RXFP1 agonist inactive.
O=C(NC(Nc1ncc(S(=O)(=O)c2ccc([N+](=O)[O-])cc2)s1)(C(F)(F)F)C(F)(F)F)c1ccc(Cl)cc1 was read as RXFP1 agonist inactive, gsp antagonist 35.5µM, RXFP1 antag inactive, gsp agonist inactive[15.4 µM], CCT chaperon mod inactive and MmCpn inh inactive.
For CN1CCC(N(Cc2cccs2)c2ccccc2)CC1 the results were RXFP1 antag inactive.
CCCc1cc(C(=O)N(C2CCCCC2)C2CCCCC2)no1 was read as RXFP1 agonist inactive, gsp antagonist inactive, RXFP1 antag -70, gsp agonist inactive, CCT chaperon mod inactive and MmCpn inh inactive.
CC1(C)O[C@@H]2[C@H](O1)[C@@H](COS(=O)(=O)O)O[C@H]2n1cnc2c(N)ncnc21 was read as RXFP1 agonist 15.8µM and MmCpn inh inactive.
COCCCNC(=O)c1c(NC(=O)c2cc(=O)c3ccccc3o2)sc2c1CCCC2 was read as RXFP1 agonist inactive and RXFP1 antag inactive.
CCOC(=O)c1cc2c(=O)n3ccccc3nc2n(CC2CCCO2)c1=NC(=O)c1ccc(OC)cc1OC (stereo not given) was read as RXFP1 agonist inactive.
For CCOC(=O)C1(Cc2cccc(OC)c2)CCN(Cc2cccc(OC)c2OC)CC1 the results were RXFP1 agonist inactive, gsp antagonist inactive, RXFP1 antag inactive, gsp agonist inactive[15.4 µM], CCT chaperon mod inactive and MmCpn inh inactive.
Screening CCCn1c(SCC(=O)Nc2ccc(NC(=O)CC)cc2)nc2c1c(=O)n(C)c(=O)n2C returned RXFP1 agonist 20µM, gsp antagonist inactive, RXFP1 antag inactive, gsp agonist inactive[15.4 µM], CCT chaperon mod inactive and MmCpn inh inactive.
`COC(=O)c1c(-c2ccc(N(C)C)cc2)sc2ccc(OC)cc12` gave gsp antagonist inactive, CCT chaperon mod inactive and MmCpn inh inactive.
CN(C)CCCN(C(=O)c1ccc2ccccc2c1)c1nc2cc3c(cc2s1)OCO3 was read as RXFP1 agonist inactive, gsp antagonist inactive, RXFP1 antag -61, gsp agonist inactive, CCT chaperon mod inactive and MmCpn inh inactive.
